Bioassay records: PubChem BioAssay, National Center for Advancing Translational Sciences (NCATS)
ATXN viability: Viability Counterscreen for Primary qHTS for Inhibitors of ATXN expression; S2 cells (HEK-293 line with an ATXN2-luciferase reporter) viability, CellTiter-Fluor protease fluorescence, 24 h; hit rate 0.49% among 400,000; Potency, µM (doses to about 56.7 µM), actives largely listed as cytotoxic; note: potency is the fitted concentration of half-maximal effect; nearly all actives have a fitted effect of over 40% in size
USP2a inh: qHTS Assay for Inhibitors of Ubiquitin-specific Protease USP2a Using CHOP2 as the Reporter | Ubiquitin carboxyl-terminal hydrolase 2 (Homo sapiens), O75604 | USP2 core, Ub-CHOP2 coupled fluorogenic reporter, 485/531 | Potency, µM (highest dose often 38.3 µM), inactives show top-dose activity change, negative = inhibition, usual class: inhibitors | hit rate 0.01% among 330,000 | AID 463254, 2010;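 note: potency is the fitted concentration of half-maximal effect; plate controls were DMSO wells for no effect and full inhibition by NEM control for full effect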
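Deubiquitinase activity read as fluorescence (485/531 nm) after Ub-CHOP2 cleavage activates the enterokinase reporter on its substrate; USP2 core 10nM, Ub-CHOP2 and substrate 25nM each, 30min compound preincubation then 60min RT; data normalized to NEM, curves fitted.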
USP1-UAF1 inh: Inhibitors of USP1/UAF1: Primary Screen; Ubiquitin carboxyl-terminal hydrolase 1 (Homo sapiens), O94782; recombinant USP1/UAF1, Ub-Rhodamine cleavage fluorescence; Potency, µM (series often up to 57.1 µM), for the others: at the highest dose activity change, negative = inhibition, usual class: inhibitors; hit rate 0.23% among 390,000; note: potency is the fitted concentration of half-maximal effect; % is set by controls: 0 for no effect and ±100 for the full control effect; nearly all actives have a fitted effect of over 60% in size
Target sequence (O94782 whole entry, looked up): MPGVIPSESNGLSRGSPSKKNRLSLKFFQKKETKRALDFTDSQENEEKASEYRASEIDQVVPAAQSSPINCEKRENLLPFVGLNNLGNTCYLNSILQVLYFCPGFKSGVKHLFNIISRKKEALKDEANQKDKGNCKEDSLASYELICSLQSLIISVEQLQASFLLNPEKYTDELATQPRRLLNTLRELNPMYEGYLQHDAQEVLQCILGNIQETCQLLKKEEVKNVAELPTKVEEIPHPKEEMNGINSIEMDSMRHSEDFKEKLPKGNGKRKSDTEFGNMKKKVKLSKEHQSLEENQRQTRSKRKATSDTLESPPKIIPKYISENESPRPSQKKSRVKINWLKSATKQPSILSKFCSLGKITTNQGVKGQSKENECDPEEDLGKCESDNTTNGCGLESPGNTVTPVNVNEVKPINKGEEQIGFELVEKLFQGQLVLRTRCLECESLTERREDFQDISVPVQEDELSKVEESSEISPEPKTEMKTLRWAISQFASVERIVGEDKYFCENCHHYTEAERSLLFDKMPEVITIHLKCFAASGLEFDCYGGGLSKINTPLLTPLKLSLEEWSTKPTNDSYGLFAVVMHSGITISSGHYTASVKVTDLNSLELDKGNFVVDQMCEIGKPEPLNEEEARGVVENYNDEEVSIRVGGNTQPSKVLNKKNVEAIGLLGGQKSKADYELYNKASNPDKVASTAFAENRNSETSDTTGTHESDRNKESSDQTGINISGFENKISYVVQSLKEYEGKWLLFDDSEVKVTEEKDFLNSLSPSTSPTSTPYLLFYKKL
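USP1/UAF1 complex at 1 nM was preincubated with compound for 15 min at room temperature, then Ub-Rho substrate (150nM final) was added. Fluorescence (480/540 nm) was read kinetically, 6 reads every 60 seconds.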
IL-1B inflam inh: qHTS for Inhibitors of Inflammasome Signaling: IL-1-beta AlphaLISA Primary Screen; hit rate 4.7% among 360,000; activity change, % at 57.5 µM; AID 743279, 2014; THP-1 LPS/ATP IL-1B secretion, AlphaLISA, 16 h; stronger effect = lower value; in the data active = activity change below about -50%; inconclusive = mostly about -30% to -49%; note: % is set by controls: 0 for no effect and ±100 for the full control effect
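Secreted IL-1B measured by AlphaLISA bead assay after 16 h compound exposure of THP-1 cells; compounds (final up to 57.5 uM) added 1 h before LPS (250 ng/mL) and ATP (1.25 mM) stimulation; lower signal means less secretion.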
ATXN2 expr inh: Primary qHTS for Inhibitors of ATXN expression. HEK-293 ATXN2-luciferase reporter, luminescence, 24 h. Potency, µM (top dose mostly 57 µM), without a hit: at the highest dose activity change, negative = inhibition, usual class: inhibitors. hit rate 0.72% among 360,000. AID 1745845, 2022; note: potency is the fitted concentration of half-maximal effect; % is set by controls: 0 for no effect and ±100 for the full control effect; nearly all actives have a fitted effect of over 55% in size
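qHTS (up to 57 uM final) was run with 24 h compound exposure of reporter cells at 37 °C. Each well was multiplexed: SteadyGlo luminescence measured ATXN2-luciferase expression after a fluorogenic Gly-Phe-AFC viability readout (25 uM final).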
* hit, by the source's call; i = inactive; ? = inconclusive; . = no result shown. Only some compounds are listed: those with a hit (about 4.8% of all), similar ones and a draw of the others. Unless noted, calls come from the whole dose curve; as a rule, active = well fitted curve in the direction sought with a large enough effect; inconclusive = small, poorly fitted or top-dose-only effect, or another doubt; inactive = no such curve, though single readings can be large; an effect the other way counts as inactive or inconclusive.

SMILES | ATXN viability | USP2a inh | USP1-UAF1 inh | IL-1B inflam inh | ATXN2 expr inh
CCS(=O)(=O)c1nnnn1-c1ccccc1S(C)(=O)=O | ? | 0% | -9% | -97* | -26%
O=C(N/N=C\c1ccccc1)c1ccccc1-n1cccc1 | i | 3% | -13% | 0 | -13%
CC(=O)Nc1ccc(C(=O)Nc2cccc(S(=O)(=O)N(C)c3ccccc3)c2)cc1 | i | -4% | -9% | 8 | ?
CCCNC(=O)c1cc(-c2ccco2)on1 | i | 3% | 11% | -57* | -32%
CC1C/C(=C/c2ccncc2)C(=O)/C(=C/c2ccncc2)C1 (stereo not drawn) | ? | -2% | ? | -84* | .
CS(=O)(=O)Nc1ccccc1C(=O)Nc1cc(Cl)cc(Cl)c1 | ? | 0% | -4% | -56* | 22µM*
CC(C)OCCCNC(=O)c1cccc2c1C(=O)c1ccc(Cl)cc1S2(=O)=O | ? | 0% | -13% | -77* | -21%
Cc1ccc(C)c(C(O)c2ncc(-c3ccccc3F)[nH]2)c1 (stereo not drawn) | i | . | . | 20 | 7%
O=C(CCCn1c(SCc2cccc(F)c2)nc2ccccc2c1=O)NCC1CCCO1 (stereo not drawn) | ? | 8% | -16% | -79* | -34%
CCOC(=O)c1cc2c(C)n(-c3ccc(OCC)cc3)c(C)c2ccc1=O | i | -1% | -16% | -19 | -5%
O=C(COC(=O)c1ccc(F)c([N+](=O)[O-])c1)NC(=O)NCc1ccccc1 | ? | 4% | -9% | -99* | ?
COc1ccc(/C=C/c2nc(-c3ccccc3O)n[nH]2)cc1OC | ? | -1% | -21% | -99* | 43%
O=C1c2ccccc2-c2cccnc21 | i | 4% | -6% | 10 | -6%
CCC(C)Sc1ccc(-c2nc3ccc(C)cn3c2NC2CCCCC2)cc1 (stereo not drawn) | ? | 1% | -27% | 21 | -16%
O=C(O)Cn1cnnn1 | i | . | . | . | 3%
COc1ccc(CCNCC(=O)Nc2c(C)cc(C)cc2C)cc1OC | i | 0% | -12% | -19 | 6%
CC1Cc2ccccc2N1C(=O)CSc1nnc(-c2cccc(Cl)c2)o1 (stereo not drawn) | i | . | -20% | . | 0%
COc1ccc(N(C(=O)c2snc(C(N)=O)c2N)C(C(=O)NC2CCCCC2)c2ccc(C)o2)cc1 (stereo not drawn) | ? | -2% | -21% | -50* | -12%
O=C(O)c1cc(-c2ccc3c(c2)OCO3)nc2ccc(Cl)cc12 | i | 1% | -11% | i | 11%
CN1C(=O)Cc2cc(S(=O)(=O)CCC(=O)Nc3ccc(Cl)cc3)ccc21 | i | . | 1% | . | -9%
COc1ccc(-c2nn(-c3ccccc3)cc2/C=N/N2C(=O)CSC2=S)cc1 | . | 0% | -19% | -106* | ?
O=C(Nc1cccc(S(=O)(=O)N2CCOCC2)c1)c1ccc2c(=O)n3c(nc2c1)CCCCC3 | i | 2% | -3% | -86* | ?
Cc1cc(NC(=O)CSc2nc3c(sc4ccccc43)c(=O)n2CCCN2CCOCC2)n[nH]1 | ? | 3% | -14% | -1 | 1.4µM*
COc1ccc(-c2cc(C)no2)cc1S(=O)(=O)N1CCCCC1 | i | 2% | -15% | 11 | .
O=C(/C=C/c1ccco1)N1CCN(c2ncccn2)CC1 | i | 3% | -20% | 9 | 31%
SMILES | ATXN viability | USP2a inh | USP1-UAF1 inh | IL-1B inflam inh | ATXN2 expr inh
COc1ccc(CN(C(=O)CSc2nnc(-c3ccccc3C)o2)c2ccc(F)cc2)cc1 | ? | -8% | 3% | -3 | ?
CCC1CCC(N2CCN(c3ccc([N+](=O)[O-])cc3)CC2)CC1 (stereo not drawn) | i | -3% | -10% | -60* | -11%
O=C(Nc1nnc(C(F)(F)F)s1)c1ccc(Br)s1 | i | 3% | -2% | -55* | ?
CCN(CC)c1nc(C(N)=O)cc(-c2ccccc2)n1 | i | -8% | -15% | -73* | 6%
O=S1(=O)C=C(SCCN2CCCCC2)c2ccccc21 | i | -2% | 3% | ? | 52%
Cc1nc(CC(=O)NCC2Cc3cc(F)cc(-c4ccc(F)c(C)c4)c3O2)cs1 (stereo not drawn) | i | . | . | . | .
Cc1ccc(S(=O)(=O)c2nnn3c2nc(NCc2ccccc2Cl)c2sccc23)cc1 | . | . | 11% | . | .
Cn1c(NCCN2CCCC2)nc2cc(-c3ccsc3)sc2c1=O | i | . | . | -63* | ?
CC1=CC(=O)C(C(C)C)=C/C1=N/OS(=O)(=O)c1ccccc1 | 3.2µM* | 0% | -1% | -101* | .
CC(C)c1c(C(=O)NCc2ccncc2)cnn1-c1nccc(-c2cccs2)n1 | i | . | . | . | .
CN(C)CC/C=C1/c2cc(F)ccc2CSc2ccc(F)cc21 | i | 4% | -11% | -14 | -11%
CCc1ccc(C(C(=O)NC2CCCCC2)N(C(=O)c2csnn2)C2CC2)cc1 (stereo not drawn) | i | 1% | -13% | 1 | 4%
Cc1ccc2cc(CN(CCN(C)C)C(=S)Nc3ccccc3)c(=O)[nH]c2c1C | i | 6% | -2% | -85* | -3%
CC[C@]12c3[nH]c4cc(-c5ccco5)ccc4c3CCN1C(=O)[C@@H](CC(=O)NCCc1ccccn1)C[C@@H]2C(=O)N1CCN(C(=O)C2CC2)CC1 | i | 0% | -28% | -23 | -3%
O=C(Nc1ccc(Cl)c([N+](=O)[O-])c1)ONC1=NCCCCC1 | i | 0% | -17% | -53* | -15%
CN(C)CCNc1nc2sc3c(c2c(=O)n1Cc1ccccc1)CCCCC3 | ? | -1% | -20% | -96* | ?
CNCCCOc1ccc(C(C)(C)c2ccccc2)cc1 | . | -3% | . | . | .
Cc1ccc(S(=O)(=O)NCCC2=CCCCC2)cc1 | i | 1% | -8% | -29 | -5%
COc1ccc(N=Nc2c(N)n[nH]c2N)cc1 | ? | 3% | ? | -53* | 11%
COc1ccc(Br)cc1CN1CCC(N2CCCC2)CC1 | i | 4% | -18% | -67* | -13%
CCc1cccc(C)c1NC(=O)CSc1n[nH]c(-c2ccccc2)n1 | . | . | -20% | . | .
